Screening data from PubChem BioAssay.
A selection: hits, their analogues and other compounds. The true share with any hit is near 3.9%.
NSD2 HMT inh – inhibitors of human histone methyltransferase NSD2; NSD2 peptide methylation, AlphaScreen, 120 min; inhibition, % at 12.5 µM; hit rate 0.54% among 310,000; AID 743445; in the data active means inhibition above about 50%
CDK5 inh – blocks human CDK5/p35 kinase activity. Q00535+Q15078. Recombinant CDK5/p35, ADP-Glo luminescence, 60 min. inhibition, % at 10 µM. hit rate 0.01% among 330,000. AID 488839;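 active means highest replicate inhibition of at least 50% and at least 75% of replicates reaching 50%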;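 further: plate controls were DMSO neutral control for no effect and GW8510 at 10 µM for full effect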
ALR inh – blocks human ALR sulfhydryl oxidase activity; purified ALR, DTT oxidation, H2O2 HRP-luminol luminescence; inhibition, % (no concentration beside the values); hit rate 3.8% among 290,000; AID 485317;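 active means mean replicate inhibition above about 79%, with every replicate also reaching it, limit read from the data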
Target sequence (P55789 whole entry, looked up): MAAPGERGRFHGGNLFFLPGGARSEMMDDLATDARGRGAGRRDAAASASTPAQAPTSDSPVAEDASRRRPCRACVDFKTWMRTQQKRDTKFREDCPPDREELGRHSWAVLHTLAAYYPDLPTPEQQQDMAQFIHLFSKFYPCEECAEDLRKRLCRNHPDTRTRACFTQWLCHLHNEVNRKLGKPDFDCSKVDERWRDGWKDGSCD
CASP6 VEID inh – caspase-6 (human) enzyme inhibition; AID 686996; hit rate 0.53% among 350,000; purified caspase-6, Z-VEID-R110 cleavage fluorescence; inhibition, % at 12.5 µM; P55212;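 active means mean inhibition across replicates at least about 35%, with every replicate also reaching that limit, limit read from the data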;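 further: 0% = median of neutral control wells and 100% = no fluorescence left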
Target sequence (P55212 24-179 limits assumed): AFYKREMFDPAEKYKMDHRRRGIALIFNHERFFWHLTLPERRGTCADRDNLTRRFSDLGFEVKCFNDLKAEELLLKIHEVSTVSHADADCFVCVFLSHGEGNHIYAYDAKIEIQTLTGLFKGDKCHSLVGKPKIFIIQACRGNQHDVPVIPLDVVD
Target sequence (P55212 194-293 limits assumed): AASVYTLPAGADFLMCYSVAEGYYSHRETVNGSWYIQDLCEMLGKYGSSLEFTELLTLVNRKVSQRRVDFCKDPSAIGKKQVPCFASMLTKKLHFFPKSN
N-glyco inh – N-linked glycosylation inhibition. D54 ERlucT glycosylation luciferase reporter, 24 h; percent of 100 nM tunicamycin response. reporter increase, % at 12.5 µM. hit rate 0.23% among 360,000;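 active means mean luciferase reporter signal, scaled so untreated is 0 and the glycosylation-blocking control 100, at or above a set limit in every replicate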;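 further: luciferase carries N-glycosylation sites so blocking glycosylation raises the light; 0% = median of neutral control wells and 100% = median of 100 nM tunicamycin wells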
SUMO Mot1 rescue – inhibitors of SUMOylation pathway: yeast Mot1-301 growth rescue | growth rescue, % at 18.8 µM | S. cerevisiae Mot1-301 growth rescue, ATP luminescence, 38.5C; percent above DMSO median, 100 means doubled | hit rate 1% among 320,000;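 active means every valid replicate shows activation above 250% relative to neutral control wells; inactive means the rest, any valid replicate at or below 250%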;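 further: OY570 slx delta 5 strain wells were the positive control but not used for scaling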
Mot1 SUMO dose – SUMO pathway inhibitors in yeast Mot1-301 growth | shares compounds with SUMO Mot1 rescue | S. cerevisiae Mot1-301 galactose growth, ATP luminescence, 24 h; -100 = growth of slx-deleted rescue strain | growth activity, percent, % at 42 µM | 2,300 tested, under 10 active | AID 493004;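 active means Signal drops as the depositor expects, and the fitted half-maximal dose is no more than ten times the top valid tested dose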;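 further: more negative values mean stronger growth rescue toward the control strain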
* hit, by the source's call; ? = inconclusive; . = not tested or not shown; + = active, no number.

SMILES	NSD2 HMT inh	CDK5 inh	ALR inh	CASP6 VEID inh	N-glyco inh	SUMO Mot1 rescue	Mot1 SUMO dose
CCOC(=O)N1CCC(N2CCN(CCC(C)C)C(CCO)C2)CC1 (configuration not stated)	2	0	-5	-1	0	-16	.
O=C(/C=C/N1CCOCC1)c1coc2ccccc12	1	0	5	.	-5	425*	-1
COc1ccc(-c2nc(C#N)c(NC(C)c3ccccc3)o2)cc1OC (configuration not stated)	9	2	.	.	-3	417*	1
Fc1ccccc1-n1cc(-c2ccccc2)[nH]c1=S	1	2	93*	-4	4	450*	0
CC(C)C#Cc1ccc2c(c1)O[C@H](CN(C)Cc1cncnc1)[C@@H](C)CN([C@H](C)CO)S2(=O)=O	.	.	.	0	.	.	.
CN(C)C(=O)C[C@@H]1C=C[C@H](NC(=O)C2CC2)[C@H](CO)O1	.	.	.	-1	.	.	.
Cc1ccc(CNC(=O)C(Cc2ccccc2)NS(=O)(=O)c2ccc3c(c2)CCC(=O)N3)cc1 (configuration not stated)	.	-2	-7	-1	-1	-3	.
CC(=O)NC(CC(C)C)C(=O)NC(CO)C(=O)NC(CCC(=O)O)C(=O)NC(C)C(=O)NC(CC(C)C)C(N)=O (configuration not stated)	.	0	0	.	3	782*	0
O=C(CSc1ncnc2c1cnn2-c1ccccc1)Nc1ccc2c(c1)OCO2	-1	0	-6	.	1	87	.
C[C@H]1CN([C@@H](C)CO)C(=O)c2cc(NC(=O)CCC(F)(F)F)ccc2O[C@H]1CN(C)S(=O)(=O)c1ccccc1	.	.	.	2	.	.	.
C/C(=N\NC(=O)c1ccc(Cl)cc1)c1cccnc1	.	1	-1	-5	1	714*	1
O=C(c1noc2c1CCCC2)N1CCN(c2ccc(F)cc2)CC1	1	-1	5	-2	-1	1	.
C[C@H](O)C#Cc1cnc2c(c1)C(=O)N([C@H](C)CO)C[C@H](C)[C@@H](CN(C)Cc1cccc(F)c1)O2	.	.	.	0	.	.	.
Cc1cccc(C)c1NC(=O)C(C1CC1)n1c(=O)c(-c2ccccc2)nc2ccccc21 (configuration not stated)	.	.	.	2	.	.	.
O=C(O)c1cc(S(=O)(=O)Nc2ccc(OCc3ccccc3)cc2)ccc1Br	.	1	22	1	2	414*	1
O=C(OCc1nnc(-c2ccccc2)o1)c1ccc([N+](=O)[O-])o1	-1	2	-21	-2	-1	743*	-1
O=C(N/N=C/c1ccccc1)c1[nH]c2ccc(Br)cc2c1-c1ccccc1	1	1	-14	3	0	491*	0
COc1ccc2oc(=O)c(C(=O)NCc3ccco3)cc2c1	.	1	.	6	3	654*	0
Cc1noc(C)c1NC(=O)Nc1ccc2c(c1)C(=O)N([C@@H](C)CO)C[C@H](C)[C@@H](CN(C)Cc1ccccc1)OCCCC[C@H](C)O2	.	.	.	1	.	.	.
CCn1c(SCC(=O)Nc2cc(C)on2)nc2c(c1=O)SC(C)C2 (configuration not stated)	35	0	-35	.	1	-5	.
Cc1ccc(OCC(=O)NNC(=O)CCC(=O)Nc2ccc(C)cc2C)cc1	7	1	-6	.	1	34	.
CCOc1ccc(S(=O)(=O)N2CCN(C(=O)CN3C(=O)NC4(CCCC4)C3=O)CC2)cc1	0	-4	-2	0	3	666*	-1
CN(C(=O)CSc1nnc(-c2cccc(F)c2)n1N)C1CCS(=O)(=O)C1 (configuration not stated)	.	-1	2	6	-2	401*	0
COc1cccc(Nc2nc(C)nc3c2oc2ccccc23)c1	-4	0	?	4	2	451*	-1
Cc1cc(SCc2ccccc2C)nc(=O)[nH]1	-2	1	29	2	3	-12	.
SMILES	NSD2 HMT inh	CDK5 inh	ALR inh	CASP6 VEID inh	N-glyco inh	SUMO Mot1 rescue	Mot1 SUMO dose
c1ccc(-c2csc(N3CCN(c4ccccn4)CC3)n2)cc1	0	0	-2	-5	-6	699*	0
C[C@@H]1CN([C@@H](C)CO)C(=O)c2cc(NS(C)(=O)=O)ccc2O[C@H]1CN(C)Cc1ccc(-c2ccccc2)cc1	.	.	.	1	.	.	.
CCCc1cc(=O)oc2c3c(c4c(c12)OC(C)(C)C=C4)OC(C)C(C)C3O (configuration not stated)	.	3	-1	3	-8	779*	0
O=C(C1CCCN(S(=O)(=O)c2cnc[nH]2)C1)N1CCN(c2ccc(Cl)cc2)CC1 (configuration not stated)	.	1	96*	4	-1	532*	-1
O=C(c1ccco1)N1CCN(C(=O)C2Cc3ccccc3CN2S(=O)(=O)c2ccc(F)cc2)CC1 (configuration not stated)	-3	2	-12	.	-1	901*	0
Cn1c(=NC(=O)COc2ccccc2)sc2cc(F)cc(F)c21	.	.	-1	.	.	448*	0
Cc1cnc(NC(=O)CSc2nc3ccccc3s2)s1	-5	1	.	.	-1	395*	-1
COc1ccc(NC(=O)Nc2ccc3c(c2)C(=O)N([C@H](C)CO)C[C@@H](C)[C@H](CN(C)Cc2ccc(-c4ccccc4)cc2)O3)cc1	.	.	.	0	.	.	.
Nc1cccc(Nc2nc(OC(C(F)(F)F)C(F)(F)F)nc(OC(C(F)(F)F)C(F)(F)F)n2)c1	2	0	0	.	-9	242	.
C[C@@H]1CN([C@@H](C)CO)C(=O)c2cc(NC(=O)C3CC3)ccc2O[C@@H]1CN(C)Cc1ccc2c(c1)OCO2	.	.	.	-2	.	.	.
O=C(O)CCC(=O)N1N=C(c2c(-c3ccccc3)c3cc(Cl)ccc3[nH]c2=O)CC1c1ccco1 (configuration not stated)	4	1	-7	.	4	377*	0
COCCn1c(=O)[nH]c2cc(C(=O)N3CCN(c4cccc(C(F)(F)F)c4)CC3)ccc2c1=O	-2	0	-10	2	2	-6	.
CCN1CCN(CCCNC(=O)C2CCN(c3nnc(-n4cccc4)s3)CC2)CC1	1	3	-4	-143	-1	-21	.
COc1cc(/C=C(\NC(=O)c2ccccc2)C(=O)Nc2nccs2)ccc1OC(C)=O	-3	-1	41	2	-1	395*	0
CCC1(c2ccccc2)NC(=S)N(c2ccc(C)c(C)c2)N1 (configuration not stated)	-4	1	.	3	1	62	.
COC(=O)/C(=C\c1ccc(O)cc1)c1nc2ccccc2[nH]1	0	-2	.	-2	2	-22	.
C[C@H]1CN([C@@H](C)CO)C(=O)c2cc(C3=CCCCC3)cnc2O[C@@H]1CN(C)CC1CCCC1	.	.	.	-3	.	.	.
COc1ccc(-c2cc(C(=O)O)c3sc(N4CCCCC4)nc3n2)cc1OC	0	-4	8	.	1	-6	.
CCCCCNC(=O)c1ccc2c(=O)n(CC3CCCO3)c(=O)[nH]c2c1 (configuration not stated)	-8	0	1	.	-2	773*	0
